Data published in PubChem BioAssay (NCI).
Values joined by “and” are separate entries in the source; they are usually repeats but may differ in a detail not shown here. Equal values may be shown once. Compounds without any hit were thinned out: in the full panel of roughly 83,000, 20% have a hit.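 Percent growth is the endpoint: 0 to 100 indicates growth inhibition (40 means 60% inhibition), 0 means no net growth, and negative values indicate cell death.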 Active and inactive are the calls of the source. Rule for the calls: active = growth percent below 10; inactive = the rest.

tested on: MDA-MB-468 breast; assay: NCI-60 one-dose screen, 48 h (100 = growth as untreated, 0 = no growth, -100 = all killed); details: 10 µM unless noted

Row | SMILES | growth
1 | O=C(O)C1C2CC3C(OC(=O)C31)C2Br (stereo not given) | 93.2% (inactive) and 72.3% (inactive)
2 | CC1=NN(c2cccc(Cl)c2)C(=O)/C1=C\C=C\c1ccccc1 | 9.96% (active)
3 | C=C(C)[C@@H]1CC[C@]2(C(=O)NCCNCCNC(=O)OC(C)(C)C)CC[C@]3(C)[C@H](CC[C@@H]4[C@@]5(C)CCC(=O)C(C)(C)[C@@H]5CC[C@]43C)[C@@H]12 | 53.5% [100 µM] (inactive)
4 | CN1CCN(CCNc2nccc(-c3c(-c4cccc(O)c4)nc4sccn34)n2)S1(=O)=O | 79.4% (inactive)
5 | CCOC(=O)c1c(NC(=O)C2CCCCC2C(=O)O)sc2c1CCCC2 (stereo not given) | 103% (inactive)
6 | CCOC(=O)C1=C(C)NC(C)=C(C(=O)OCc2ccccc2)C1c1cccc(C#N)c1 (stereo not given) | 16% (inactive)
7 | O=C(Nc1ccc(-c2nc3cc4ccccc4cc3[nH]2)cc1)c1cccc(Br)c1 | 48.3% (inactive)
8 | COc1cccc(/C=C2\Oc3cc(OCCN4CCCC4)ccc3C2=O)c1 | 82.8% (inactive)
9 | CC1(C)CC[C@]2(C(=O)O)CC[C@]3(C)C(=CC[C@@H]4[C@@]5(C)C/C(=C/c6cccnc6)[C@H](O)C(C)(C)[C@@H]5CC[C@]43C)[C@@H]2C1 | 4.01% [100 µM] (active)
10 | COc1ccc(OC)c(/C=C2\COc3ccc(O)cc3C2=O)c1 | 82.7% (inactive)
11 | CCC1(/C=N/NC(N)=S)NC(=O)NC1=O (stereo not given) | 106% (inactive)
12 | O=C1OC(Cc2ccccc2)C1c1ccccc1 (stereo not given) | 97.4% (inactive)
13 | O=C(NCCCNS(=O)(=O)c1ccc(Cl)cc1)Nc1ccc(-n2cc(-c3ccncc3)c(-c3ccc(Cl)c(O)c3)n2)cc1 | 47.6% (inactive)
14 | COc1ccc(/C=C/C(=O)c2cccc(B(O)O)c2)cc1O | 34.9% (inactive)
15 | COc1c(-c2cc(-c3ccc(C)o3)[nH]c(=O)n2)c(O)cc2occc12 | 25.8% (inactive)
16 | Clc1ccc2c(c1)C[C@H]1C[C@@H](c3cccs3)N2O1 | 106% (inactive)
17 | CCc1ccc(C(=O)/C=C/C23c4ccccc4C(c4ccccc42)C2C(=O)NC(=O)C23)cc1 (stereo not given) | -15.9% (active)
18 | CN(C)c1nc(-c2cccs2)n2nc(-c3ccc(Cl)cc3)cc2n1 | 33.6% (inactive)
19 | CC(C)(C)c1cc(NC(=O)Nc2ccc(-c3cn4c(n3)sc3cc(OCCN5CCOCC5)ccc34)cc2)no1 | 12.4% (inactive) and 30.6% (inactive)
20 | CO[C@@]12[C@@H]3NC3CN1C1=C(C(=O)C(N)=C(C)C1=O)[C@@H]2COC(N)=O (stereo not given in full) | -14.1% (active)

Row | SMILES | growth
21 | O=C(Nc1cccc2cccnc12)c1cc(C(=O)c2ccc(Cl)cc2)n2ccc(-c3ccncc3)cc12 | 108% (inactive)
22 | Cc1onc(-c2ccccc2Cl)c1C(=O)Cl | 104% (inactive)
23 | N=c1c2c(=O)n3c(nc2nc2sc4ccc(Cl)cc4n12)-c1ccccc1Sc1ccccc1-3 | 24.3% (inactive)
24 | C/C(=N\NC(=O)c1ccccc1N)c1ccccc1O | 15.5% (inactive)
25 | CC[C@]1(O)C[C@H]2CN(CCc3c([nH]c4ccccc34)C(C(=O)OC)(c3cc4c(cc3OC)N(C)[C@H]3[C@@](O)(C(=O)OC)[C@H](OC(C)=O)[C@]5(CC)[C@@H]6C[C@@H]6CN6CC[C@]43[C@@H]65)C2)C1 (stereo not given in full) | 28.1% (inactive)
26 | CN1C(C(=O)Nc2ccccn2)=C(O)c2sc(Cl)cc2S1(=O)=O | 98.7% (inactive)
27 | CC(C)(C)NC/C(=C\c1ccccc1)C(=O)c1ccccc1 | -50.5% (active)
28 | COc1ccc(-c2cc(-c3cc(OC)c(OC)c(OC)c3)c(C#N)c(=O)n2CCCCCC(=O)NO)cc1 | 97.4% (inactive)
29 | COc1ccc(-c2[nH]ncc2-c2cc(OC)c(OC)c(OC)c2)cc1 | -4.91% (active)
30 | O=c1c2cc(F)ccc2sc2c(NCCN3CCOCC3)nc3ccccc3c12 | 71.3% (inactive)
31 | Cn1cc(-c2csc(-c3cn(C(=O)OC(C)(C)C)c4ccc(Br)cc34)n2)c2cccnc21 | 104% (inactive)
32 | Nc1c(O)c(S(=O)(=O)O)c(O)c2c1C(=O)c1ccccc1C2=O | 1.06% (active)
33 | N=C(N)c1ccc(-c2ccc(-c3ccc(F)cc3)o2)o1 | 5.37% (active)
34 | C/C(=C(/c1ccc(O)cc1)c1ccc(OCCN2CCCC2)cc1)c1ccccc1 | 34.7% (inactive)
35 | C=C1C(=O)O[C@H]2[C@H]1CC/C(Cn1cc(-c3ccccc3)nn1)=C\CC[C@@]1(C)O[C@@H]21 | -38.5% (active)
36 | O=c1oc2ccc(I)cc2c(=O)n1-c1ccc(Cl)cc1F | 0.339% (active)
37 | NC(=S)N/N=C(\c1ccc(Br)cc1)C1CC1 | 20% (inactive) and 19% (inactive)
38 | COc1cc(/C=C/C(=O)c2ccccc2)ccc1Oc1nc(NCCO)nc(N2CCOCC2)n1 | 103% (inactive)
39 | O=C(Nc1ccccc1)OCCc1ccccc1 | 99.2% (inactive)
40 | COc1cc(OC)cc(-c2ccc(-c3ccc(C(=N)N)s3)s2)c1 | -76.9% (active)
